Compound activity deposited in PubChem by National Center for Advancing Translational Sciences (NCATS).
Luciferase inh: inhibitors of firefly (Photinus pyralis) luciferase; hit rate 2.5% among 76,000; P08659; purified P. pyralis luciferase, luminescence, biochemical; AID 1347043; Potency, µM (titrated, usually from 115 µM), hits mostly inhibitors; note: nearly all actives have a fitted effect of over 65% in size
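Inhibitors were tested against purified firefly luciferase in a biochemical, low-substrate format (both substrates at 10uM) and luminescence measured with a CCD imager.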
GPT2 inh: GPT2 alanine aminotransferase inhibition; Q8TD30; Recombinant GPT2, coupled pyruvate oxidase/HRP Amplex Red fluorescence; Potency, µM (top dose mostly 57.7 µM), for inactives: top-dose activity change, negative = inhibition, usual class: inhibitors; hit rate 0.25% among 100,000; AID 1671188; note: nearly all actives have a fitted effect of over 60% in size
Target sequence (Q8TD30 whole entry, looked up): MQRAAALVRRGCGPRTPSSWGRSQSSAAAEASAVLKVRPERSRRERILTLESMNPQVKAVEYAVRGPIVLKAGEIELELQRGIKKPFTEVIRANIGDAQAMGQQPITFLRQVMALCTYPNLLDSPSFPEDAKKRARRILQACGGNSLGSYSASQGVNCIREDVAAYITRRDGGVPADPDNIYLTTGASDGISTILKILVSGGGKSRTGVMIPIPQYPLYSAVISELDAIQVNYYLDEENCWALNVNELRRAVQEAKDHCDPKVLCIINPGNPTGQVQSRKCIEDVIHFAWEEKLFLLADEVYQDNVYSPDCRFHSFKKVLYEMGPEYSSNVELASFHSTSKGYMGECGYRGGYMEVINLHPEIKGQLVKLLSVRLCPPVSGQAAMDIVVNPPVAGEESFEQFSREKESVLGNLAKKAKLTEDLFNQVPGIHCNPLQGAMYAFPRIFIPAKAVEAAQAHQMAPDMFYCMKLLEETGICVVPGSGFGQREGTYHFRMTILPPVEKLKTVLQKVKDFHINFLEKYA
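Fluorescence of coupled pyruvate oxidase/HRP/Amplex Red system (50uM Amplex, 30 min, dark) reports pyruvate formed by GPT2. Enzyme reaction: 10ng/uL GPT2, 2mM L-alanine, 250uM a-KG, 30 min room temperature, pH 7.5; 50uM AOA control.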
NIH3T3 tox: kills NIH 3T3 cells | NIH 3T3 viability, CellTiter-Glo ATP luminescence, 48-72 h | Potency, µM (doses to about 96.7 µM), for inactives: at the highest dose activity change, negative = cytotoxicity, actives largely listed as inhibitors | hit rate 4.3% among 94,000 | AID 1345082; note: nearly all actives have a fitted effect of over 55% in size
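Viability of NIH 3T3 cells after 48 or 72 hr compound treatment at 37 °C was assessed by CellTiter-Glo, with luminescence imaged following a 10 min room-temperature step.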
NPR1 antag: blocks ANP-stimulated signaling of human Npr1 receptor | hit rate 1.6% among 76,000 | P16066 | HEK293 hNpr1 GloSensor cGMP, ANP-stimulated luminescence | Potency, µM (top dose mostly 46.3 µM), inactives show at the top dose activity change, negative = inhibition, hits mostly inhibitors | AID 1347048; calls by dose curve; note: nearly all actives have a fitted effect of over 60% in size
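Compound pre-incubated 30 min at room temperature on GloSensor-loaded HEK293 cells stably carrying hNpr1 and the pGS-40F cGMP biosensor. Stimulation uses hNppA at 0.1 nM final; luminescence is taken at baseline and 20 min post-agonist.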
HEK cytotox: cytotoxic compounds in HEK 293 cells; HEK 293 viability, ATP luminescence (CellTiter-Glo), 48-72 h; Potency, µM (highest dose often 115 µM), for inactives: at the top dose activity change, negative = cytotoxicity, most hits filed as inhibitors; hit rate 6.6% among 94,000; AID 1345083; note: nearly all actives have a fitted effect of over 60% in size
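HEK 293 cells seeded at 250 cells/well were exposed to compound for 48 or 72 hr at 37 degree Celsius. Viability taken as ATP content by CellTiter-Glo luminescence.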
Starred values were filed as active, the others as inactive; i = inactive; ? = inconclusive; · = no result given; ! = a repeat was not active; [ ] = dose if it differs, or a comment. Sampled rows, rich in hits. Any-hit rate of the full collection: about 10%. Unless noted, calls come from the whole dose curve; as a rule, active = well fitted curve in the direction sought with a large enough effect; inconclusive = small, poorly fitted or top-dose-only effect, or another doubt; inactive = no such curve, though single readings can be large; an effect the other way counts as inactive or inconclusive. % is set by controls: 0 for no effect and ±100 for the full control effect; potency is the fitted concentration of half-maximal effect.

SMILES	Luciferase inh	GPT2 inh	NIH3T3 tox	NPR1 antag	HEK cytotox
CC(=O)N1CCC(NC[C@H]2O[C@@H]3C[C@@H](CC(=O)N4CCOCC4)O[C@@H]3[C@@H]2O)CC1	i	i	-1%[174 µM]	2%[70.6 µM]	5%[172 µM]
CN(Cc1nc2ccc(F)cc2[nH]1)c1cc(C2CC(O)C2)ncn1 (stereo not drawn)	i	-11%	-28%	7%	-3%
Cc1cc2nc3n(c(=O)c2n1CC(=O)NC1CCc2ccccc21)CCCCC3 (stereo not drawn)	i	i	?	2%	?
O=C(Nc1ccc(Cl)cc1)N1Cc2[nH]cnc2C[C@H]1c1nc(-c2ccc3ccccc3c2)no1	32µM*	-4%	?	-2%	?
Cc1ccc2nc(C3CCCN(Cc4ccccc4)C3)[nH]c(=O)c2c1 (stereo not drawn)	i	-2%	?	3%[70.6 µM]	63µM*!
O=C1[C@H]2CC[C@H](CN(Cc3ccc(-n4ccnc4)cc3)C2)N1CC1CCC1	i	i	40µM*	?	?
COc1ccnc(-c2nnc3ccc(N4C[C@@H](C)O[C@@H](C)C4)nn23)c1	i	0%[88.5 µM]	32µM*	6%[70.6 µM]	?
COc1cccc2c1OCCCN(c1cc(C3CC(O)C3)nc(N)n1)C2 (stereo not drawn)	i	0%[11.5 µM]	13µM*	-30%	?
COc1ccc(NC(=O)N2Cc3[nH]cnc3C[C@H]2c2nc(-c3ccc(C)cc3)no2)cc1	63µM*	-5%[88.5 µM]	?	?	?
Cc1noc([C@@H]2CC(F)(F)CN2C(=O)c2ccco2)n1	i	i	4%	3%	i
CCOc1ccc(C(=O)NC2CCCN(c3cc(-c4ccccc4)[nH]n3)C2)cc1OCC (stereo not drawn)	i	-6%	?	-9%	32µM*
COCC(=O)N[C@H]1CO[C@H]2[C@@H]1OC[C@@H]2Nc1nccc(-c2cccc(F)c2)n1	i	0%[88.5 µM]	?	3%[70.6 µM]	100µM*
Cc1ccc(C)c(NC(=O)N2c3ccccc3CC2c2nc(C3CC3)no2)c1 (stereo not drawn)	i	-8%	?	-9%	-22%
COc1ccccc1NC(=O)Cn1c(-c2ccccc2)nc(C)c(CCO)c1=O	i	i	?	-12%	35µM*
Cc1ccccc1C(=O)NC1CCCN(Cc2ccc(-c3cncnc3)cc2)C1 (stereo not drawn)	·	i	-20%	·	?
Cc1noc(C)c1CCC(=O)NCc1cccnc1N1CCOCC1	?	i	1%	1%	i
COc1ccc(Nc2ccnc(N3CCCC(C(=O)NC4CC4)C3)n2)cc1 (stereo not drawn)	·	i	?	·	?
CC(C)(C)c1nnc2ccc(C(=O)NC3CC3)cn12	·	-12%[88.5 µM]	0%[138 µM]	·	-2%[172 µM]
O=C(NCc1cccs1)C1CCCN(Cc2cccc(-c3ccsc3)c2)C1 (stereo not drawn)	·	i	?	·	40µM*
CCCNC(=O)N1CCN2C(=O)c3cc(-c4ccccc4F)ccc3NC(=O)[C@@H]2C1	i	i	?	-2%[70.6 µM]	100µM*
O=C(NCc1cccnc1)C1(CCO)CC12CCOCC2 (stereo not drawn)	28µM*	-12%	i	4%	0%
CCc1nc2c(c(-c3ccc(OC)cc3)n1)CN(C(=O)c1ccccc1)CC2	·	i	14µM*	·	1%
Cc1nn2c(c1-c1cccnc1N1CCOCC1)N(Cc1ccc3c(c1)CCO3)CCC2	i	5%[88.5 µM]	45µM*	-19%[70.6 µM]	-23%[172 µM]
CC1=C[C@@H](CNC(=O)CCC(=O)O)[C@H](C(C)C)C[C@H]1Cc1nc2ccc(Cl)cc2[nH]1	i	2%[88.5 µM]	-25%[174 µM]	1%[70.6 µM]	-23%[172 µM]
COCCOc1ncccc1-c1noc([C@@H]2CCCN2Cc2ccc(OC)cc2)n1	i	1%[88.5 µM]	-15%[174 µM]	3%[70.6 µM]	100µM*
SMILES	Luciferase inh	GPT2 inh	NIH3T3 tox	NPR1 antag	HEK cytotox
CC(C)CCN1CCC(Oc2ccc(C(N)=O)cn2)CC1	i	i	-4%	0%	5%
COc1cccc([S+](=O)([O-])N2CCC3(CC2)CC(=O)Nc2ccccc2O3)c1	i	i	-16%	-3%	50µM*
COc1cc(C(=O)NC2CCCN(c3ncccn3)C2)cc(OC)c1OC (stereo not drawn)	i	i	?	-3%	-19%
CN(CCc1noc(C2CN(Cc3ccc(Cl)c(F)c3)C2)n1)S(C)(=O)=O	i	-8%	?	-1%	40µM*
COc1cc(OC)cc(C(=O)N2CCN(c3cc(-c4ccc(Cl)cc4)[nH]n3)CC2)c1	i	i	35µM*	?	?
Cn1cc(-c2cnc3[nH]cc(CC(=O)Nc4ccccc4Cl)c3c2)cn1	i	0%[88.5 µM]	?	5%[70.6 µM]	-11%[172 µM]
CC1=NS(=O)(=O)N(C)C=C1C(=O)OCc1nc(C)no1	i	-8%	-3%	3%	3%
O=C(NC1CC1)C1CCCN1Cc1ccc(-c2cncnc2)cc1 (stereo not drawn)	·	i	0%	·	i
O=C(NCCc1ccncc1)c1ccc(OC2CCN(C(=O)C3CC3)CC2)cc1	i	?	-16%	12%	2%
FC(F)(F)c1ccc(CN2CCNc3cc(Nc4ccccc4)ncc3C2)cc1	?	i	25µM*	?	45µM*
O=C(c1ccccc1F)N1CCCC(c2noc(COc3ccccc3F)n2)C1 (stereo not drawn)	i	i	?	-17%	?
O=C(NCC1CCN(c2cc(-c3ccc(F)cc3)[nH]n2)CC1)c1c[nH]c2ccccc12	?	?	32µM*	-27%	?
COc1ccc(Cc2nnc3ccc(C(=O)NCc4ccc5c(c4)OCO5)cn23)cc1	·	i	-8%	·	i
Cc1ccc(OCC(=O)N2CCOc3ccc(CN4CCc5ccccc5C4)cc3C2)cc1	i	-10%	40µM*	-24%	?
CC1(C)[C@H]2CC[C@@H](CNC(=O)Cc3cccc(Cl)c3)[C@@H]1C2	i	i	?	8%[70.6 µM]	100µM*
COc1cccc(CCNC(=O)c2c(C)noc2-c2cc(OC)cc(OC)c2)c1	i	-4%	?	-15%	?
CC(NC(=O)COc1ccc(F)cc1)C(=O)N1CCN(c2ccccn2)CC1 (stereo not drawn)	i	?	?	6%	10%
Cc1nn(-c2ccccc2)c2c1C(C)N(CC1CN(Cc3cccc(C(F)(F)F)c3)C1)C2=O (stereo not drawn)	·	·	?	·	28µM*
O=C(Cc1ccc(F)cc1)NC1CCN(c2nccc(Nc3ccccc3Cl)n2)CC1	·	-7%	?	·	?
